Source: PubChem BioAssay
CCHFV vOTU inh: blocks the CCHF virus ovarian tumor domain protease. CCHFV vOTU protease, Pep-AMC fluorescence. inhibition, % at 11.5 µM. actives 0.55% (n = 370,000); further: 0% = vehicle wells with enzyme and 100% = no enzyme wells
Mtb betalactam: beta-lactam sensitization of Mtb H37Rv. M. tuberculosis H37Rv growth with meropenem, percent inhibition. inhibition, % at 25 µM. actives 0.27% (n = 330,000); call rule not given here;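 further: growth measured after seven days incubation then overnight dye step; 0% = bacteria only wells and 100% = bacteria with antibiotic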
GDH-TPI inh: counter-screen for M. tuberculosis FBA inhibitors: GDH-TPI coupled enzymes. GDH-TPI coupled enzyme counterscreen, NADH absorbance. inhibition, % at 4.8 µM. actives 1.2% (n = 360,000);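 further: 0% = DMSO wells and 100% = wells lacking the enzyme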
MazF activator: increases E. coli MazEF RNase cleavage of RNA | P0AE70 | FAM/BHQ RNA-DNA oligo cleavage fluorescence, 5 h | activation, % at 20 µM | actives 0.32% (n = 350,000); in the data active means activation above about 50%
Target sequence (P0AE70 whole entry, looked up): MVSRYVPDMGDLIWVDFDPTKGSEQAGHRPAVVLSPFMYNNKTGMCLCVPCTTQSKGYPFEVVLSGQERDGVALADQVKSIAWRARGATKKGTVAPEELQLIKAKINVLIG
FBA Mtb inh: inhibits M. tuberculosis FBA enzyme | inhibition, % at 1 µM | actives 2.3% (n = 360,000) | AID 588726 | P9WQA3 | purified M. tuberculosis FBA, fluorescence read-out; in the data active means inhibition above about 27%;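 further: 0% = vehicle and 100% = reference inhibitor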
Target sequence (P9WQA3 whole entry, looked up): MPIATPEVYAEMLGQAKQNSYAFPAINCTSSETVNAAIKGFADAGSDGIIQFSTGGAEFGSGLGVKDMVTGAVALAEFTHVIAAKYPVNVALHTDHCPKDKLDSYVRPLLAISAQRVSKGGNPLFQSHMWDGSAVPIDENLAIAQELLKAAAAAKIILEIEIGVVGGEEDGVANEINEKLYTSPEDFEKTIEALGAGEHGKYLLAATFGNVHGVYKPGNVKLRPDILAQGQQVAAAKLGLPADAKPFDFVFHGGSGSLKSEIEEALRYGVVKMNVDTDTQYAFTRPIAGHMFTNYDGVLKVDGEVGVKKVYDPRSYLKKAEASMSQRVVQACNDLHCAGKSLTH
* hit, by the source's call. A selection: hits, their analogues and other compounds. The true share with any hit is near 4%. Unless noted, no stated cut-off is given here; in the data, active means inhibition above about 30%; inactive means the rest.

What do the screens show for `Cc1cc(NC(=O)CSc2nc(-c3ccco3)cc(C(F)(F)F)n2)no1`?
CCHFV vOTU inh: 9.7; Mtb betalactam: -10.4; GDH-TPI inh: 24.3; MazF activator: -2.6; FBA Mtb inh: 3.6

Results for COCCNC(=O)c1c(N)n(CCC(C)C)c2nc3ccccc3nc12 ?
CCHFV vOTU inh: -68.5; Mtb betalactam: 97.7; GDH-TPI inh: 6.0; MazF activator: -3.3; FBA Mtb inh: 120.7*

Results for C[C@H](NC(N)=O)C(=O)Nc1ccc2c(c1)OCO2 ?
CCHFV vOTU inh: -5.8; Mtb betalactam: -1.3; GDH-TPI inh: -6.2; MazF activator: 5.5; FBA Mtb inh: 0.6

How did Cc1ccsc1/C=N/NC(=O)c1c[nH]c2ccccc12 do in these assays?
CCHFV vOTU inh: 9.0; Mtb betalactam: -7.5; GDH-TPI inh: 44.6*; MazF activator: -1.4; FBA Mtb inh: 7.4

How did CCN(CC)c1ccc(C2C(C(=O)OCCOC(C)C)=C(C)NC3=C2C(=O)CCC3)cc1 (centres undefined) do in these assays?
CCHFV vOTU inh: -2.7; Mtb betalactam: -5.6; GDH-TPI inh: 11.2; MazF activator: -4.5; FBA Mtb inh: 0.9

How did COC(=O)c1ccc(C(=O)Nc2ccc3nc(-c4ccncc4)[nH]c3c2)cc1 do in these assays?
CCHFV vOTU inh: -9.3; Mtb betalactam: 4.4; GDH-TPI inh: 22.3; MazF activator: -2.9; FBA Mtb inh: -0.7

What do the screens show for `COC(=O)[C@]12C[C@H](CC(=O)NCC34CC5CC(CC(C5)C3)C4)C(=O)N(Cc3cccc4ccccc34)C1=C[C@H](C(C)C)O[C@@H]2C1CC1`?
CCHFV vOTU inh: 6.5

Results for O=S1(=O)N[C@H](Cc2ccccc2)COc2cc(N3CCCCC3)ccc21 ?
CCHFV vOTU inh: 3.2

What do the screens show for `COc1cccc(C2Nc3ccccc3NC3=C2C(=O)CC(C)(C)C3)c1OC` (centres undefined)?
CCHFV vOTU inh: 1.4; Mtb betalactam: 1.6; GDH-TPI inh: 34.8*; MazF activator: 4.6; FBA Mtb inh: 2.0

Results for Cc1ccc(C(=O)Nc2nc3ccc(S(C)(=O)=O)cc3s2)o1 ?
CCHFV vOTU inh: 5.6; Mtb betalactam: -7.3; GDH-TPI inh: 52.3*; MazF activator: 5.8; FBA Mtb inh: 3.3

How did COc1ccc(CCNc2oc(COc3ccc(F)cc3)nc2C#N)cc1 do in these assays?
CCHFV vOTU inh: 16.3; Mtb betalactam: 1.1; GDH-TPI inh: -1.2; MazF activator: -12.8; FBA Mtb inh: -3.1

What do the screens show for `O=c1[nH][nH]cc1C=NCc1cccc(C(F)(F)F)c1`?
CCHFV vOTU inh: -1.1; Mtb betalactam: -0.3; GDH-TPI inh: 7.8; MazF activator: 3.8; FBA Mtb inh: -0.2

What do the screens show for `O=C1C(Oc2ccccc2)C(c2ccc3c(c2)OCO3)N1CCc1ccc(F)cc1` (centres undefined)?
CCHFV vOTU inh: 6.7; Mtb betalactam: inconclusive; GDH-TPI inh: 33.3*; MazF activator: 3.1; FBA Mtb inh: 2.4

How did COc1cc(/C=N/NC(=O)c2ccc(Cl)c(S(N)(=O)=O)c2)ccc1OCC(N)=O do in these assays?
CCHFV vOTU inh: 13.5; Mtb betalactam: -4.9; GDH-TPI inh: 43.0*; MazF activator: 7.0; FBA Mtb inh: 4.0

What do the screens show for `COc1ccc(C2C(C(=O)Nc3cc(Cl)ccc3F)CCC(=O)N2c2ccc(OC)cc2)cc1` (centres undefined)?
CCHFV vOTU inh: 1.5

How did Cc1nc2nc(Cc3ccccc3)nn2c(C)c1Cl do in these assays?
CCHFV vOTU inh: -3.8; Mtb betalactam: 6.2; GDH-TPI inh: 8.9; MazF activator: 0.1; FBA Mtb inh: 0.6

Results for Cc1cc(C)n(C(=O)c2cc3sccc3[nH]2)n1 ?
CCHFV vOTU inh: -0.7; Mtb betalactam: 0.9; GDH-TPI inh: 32.6*; MazF activator: 4.1; FBA Mtb inh: -0.3

Results for O=C(NCCO)c1cccc(-c2cnc3cccnn23)c1 ?
CCHFV vOTU inh: -133.8; GDH-TPI inh: 13.7; FBA Mtb inh: 156.1*

Results for Cc1sc2nc(COC(=O)CNC(=O)c3cc(F)ccc3F)[nH]c(=O)c2c1C ?
CCHFV vOTU inh: 0.0

Results for Clc1cncc(Cl)c1N/N=C/c1ccncc1 ?
CCHFV vOTU inh: 29.2; Mtb betalactam: 5.9; GDH-TPI inh: 36.3*; MazF activator: 2.1; FBA Mtb inh: -1.2

Results for COc1ccc(OC)c(-c2cc(C(=O)N3CCCc4ccccc43)no2)c1 ?
CCHFV vOTU inh: 3.7; Mtb betalactam: 23.3; GDH-TPI inh: 34.1*; MazF activator: -4.5; FBA Mtb inh: 1.5

Results for Cc1ccc(C(=O)NC2CCCCN(Cc3ccc(Cl)cc3)C2=O)c(C)c1 (centres undefined) ?
CCHFV vOTU inh: 8.2

What do the screens show for `CCOC(=O)Cc1c(C)nc2cc(-c3ccc(C)cc3)[nH]n2c1=O`?
CCHFV vOTU inh: 12.6; Mtb betalactam: -8.4; GDH-TPI inh: 6.7; MazF activator: -1.7; FBA Mtb inh: 19.1

How did COc1cccc(NC(=O)NC2CCCCN(Cc3ccccc3C)C2=O)c1 (centres undefined) do in these assays?
CCHFV vOTU inh: 0.8

How did O=C(c1ccccc1)c1ccc(O)cc1O do in these assays?
CCHFV vOTU inh: 18.6; Mtb betalactam: -0.3; GDH-TPI inh: 52.0*; MazF activator: inactive; FBA Mtb inh: 1.8

Results for Nc1[nH]c2cc(C(F)(F)F)ccc2c1C(=O)N1CCN(CCc2ccccc2)CC1 ?
CCHFV vOTU inh: 11.2

Results for O=C(N/N=C/c1ccc2c(c1)OCO2)c1ccc(NS(=O)(=O)c2cccs2)cc1 ?
CCHFV vOTU inh: 18.5; Mtb betalactam: 10.7; GDH-TPI inh: 32.9*; MazF activator: 3.0; FBA Mtb inh: 3.3

How did Cc1nc2cc(-c3ccccc3)sc2c(=O)n1N do in these assays?
CCHFV vOTU inh: -7.9; Mtb betalactam: 7.3; GDH-TPI inh: 5.4; MazF activator: 11.2; FBA Mtb inh: 1.3

What do the screens show for `Fc1ccc(/C=N/Nc2nn[nH]n2)cc1`?
CCHFV vOTU inh: -1.1; Mtb betalactam: 0.8; GDH-TPI inh: 1.9; MazF activator: 7.3; FBA Mtb inh: 4.9

Results for Cc1cc(O)cc(O)c1/C=N/NC(=O)c1ccc2c(c1)OCCO2 ?
CCHFV vOTU inh: 12.3; GDH-TPI inh: 44.2*; MazF activator: 1.4; FBA Mtb inh: 6.8

Results for Clc1ccc(-c2cc(-c3nnc4sc(Cc5cccs5)nn34)[nH]n2)cc1 ?
CCHFV vOTU inh: 24.1

How did COc1ccc(/C=N/NC(N)=S)cc1OC(=O)c1cccc2ccccc12 do in these assays?
CCHFV vOTU inh: 4.6; Mtb betalactam: inconclusive; GDH-TPI inh: 33.5*; MazF activator: -3.7; FBA Mtb inh: 1.0

What do the screens show for `O=C(NNc1c2ccccc2nc2ccccc12)c1ccc(Cl)cc1`?
CCHFV vOTU inh: -2.6; Mtb betalactam: 8.6; GDH-TPI inh: 9.9; MazF activator: -6.2; FBA Mtb inh: 18.2

How did CS(=O)(=O)Nc1ccc(-c2cnc3cccnn23)cc1 do in these assays?
CCHFV vOTU inh: 3.0; GDH-TPI inh: 14.3; FBA Mtb inh: 6.8

What do the screens show for `O=c1c2ccccc2oc2c1ccc1ccccc12`?
GDH-TPI inh: 3.6; MazF activator: -21.7; FBA Mtb inh: 36.0*

What do the screens show for `CC1Cc2nc(SCC(=O)N3CCCC3)n(C)c(=O)c2S1` (centres undefined)?
CCHFV vOTU inh: 6.8; Mtb betalactam: -5.1; GDH-TPI inh: -0.7; MazF activator: 4.4; FBA Mtb inh: 3.8

How did COc1cccc(C(=O)c2ccncc2C(=O)O)c1OC do in these assays?
CCHFV vOTU inh: 5.4; GDH-TPI inh: 7.1; MazF activator: 2.9; FBA Mtb inh: -1.1
